{"source": "PubChem BioAssay (NCATS)", "note": "Unmarked numbers belong to inactive results. The source made the active and inactive calls. Calls follow the shape of the dose curve; as a rule, active = well fitted curve in the direction sought with a large enough effect; inconclusive = small, poorly fitted or top-dose-only effect, or another doubt; inactive = no such curve, though single readings can be large or run the other way."}
{"molecular_target": "Galactokinase (Homo sapiens) (UniProt P51570)", "sequence (P51570 whole entry, looked up)": "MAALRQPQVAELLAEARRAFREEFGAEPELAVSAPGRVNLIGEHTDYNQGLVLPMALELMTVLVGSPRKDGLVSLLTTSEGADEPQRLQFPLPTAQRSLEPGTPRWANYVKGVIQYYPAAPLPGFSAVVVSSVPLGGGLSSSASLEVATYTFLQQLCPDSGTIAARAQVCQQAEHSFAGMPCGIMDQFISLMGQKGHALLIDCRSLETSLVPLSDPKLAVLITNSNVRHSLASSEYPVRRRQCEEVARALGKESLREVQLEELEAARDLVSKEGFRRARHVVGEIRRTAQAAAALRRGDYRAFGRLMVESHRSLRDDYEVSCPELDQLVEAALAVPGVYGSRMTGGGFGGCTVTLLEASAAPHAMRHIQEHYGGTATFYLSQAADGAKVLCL", "assay": "qHTS Validation Assay for Inhibitors of Human Galactokinase (GALK) (AID 493189); also: 0% is about no effect", "conditions": "purified human GALK enzyme activity, qHTS 7-point titration; series mostly up to 57.5 µM; activity change, negative = inhibition: at the top concentration", "description": "NIH Molecular Libraries Probe Production Centers Network [MLPCN]\nNIH Chemical Genomics Center [NCGC]\nAssay Submitter (PI): Kent Lai (University of Utah School of Medicine, 50 N Mario Capecchi Drive, Salt Lake City, UT 84132)\nInherited deficiency of galactose-1-phosphate uridyltransferase (GALT) can result in a potentially lethal disorder called Classic Galactosemia (OMIM 230400). Several lines of evidence indicate that an elevated level of galactose-1-phosphate (gal-1-p), the product of galactokinase (GALK), is a major, if not sole, pathogenic mechanism in patients with classic galactosemia. Therefore, finding inhibitors of GALK is a potential novel therapy for this inherent metabolic disease and is the long term goal of this project.\nGALK (provided by the assay submitter) was assayed using ATP and D-(+)-Galactose (Sigma-Aldrich cat# G0750) as substrates. Promega Kinase-Glo Plus (cat# V3774) technology was used to detect the residual ATP following kinetic reaction. Briefly, the Kinase-Glo Plus contains Ultra-Glo [2] luciferase and D-luciferin which generates a bioluminescence signal from the remaining ATP.\nNCGC Assay Protocol Summary:\nThree uL/well of ATP-buffer solution (35 uM ATP, 20mM HEPES pH8.0, 5 mM MgCl2, 60 mM NaCl, 1 mM DTT, 0.01% BSA final concentration) was dispensed into 1536-well, assay plates (Greiner, solid white medium-binding plates) with Aurora Discovery BioRAPTR Flying Reagent Dispenser (FRD; Beckton-Dickenson). Compound solution (23 nL) was transferred to the assay plate using the Kalypsys 1536-pin tool. One uL/well GALK-galactose solution (5 nM GALK, 100 uM galactose, 20 mM HEPES pH8.0, 5 mM MgCl2, 60 mM NaCl, 1 mM DTT, 0.01% BSA final concentration) was then added using the FRD yielding a total kinase reaction volume of 4 uL/ well. After 1 hour of room temperature incubation, 4 uL Kinase-Glo Plus reagent was added for a final assay volume of 8 uL/ well. Luminescence was detected with the ViewLux plate reader (Perkin Elmer, Waltham, MA) after 10 min incubation using a 1 sec exposure time and 2x binning.", "units": {"activity change, negative = inhibition": "%"}}
{"smiles": "Clc1cccc(N2CCNCC2)c1", "activity change, negative = inhibition": 3.13}
{"smiles": "C=C(C)[C@H]1Cc2c(ccc3c2O[C@@H]2COc4cc(OC)c(OC)cc4[C@@H]2C3=O)O1", "activity change, negative = inhibition": 1.97}
{"smiles": "CCC1(C2=NCCN2)Cc2ccccc2O1", "note": "(centres undefined)", "activity change, negative = inhibition": -0.0707}
{"smiles": "CC[N+](CC)(CC)CC", "activity change, negative = inhibition": -11}
{"smiles": "N#CC(C#N)=Cc1ccc(O)c(O)c1", "activity change, negative = inhibition": 1.52}
{"smiles": "O=C1NCN(c2ccccc2)C12CCN(CC1COc3ccccc3O1)CC2", "note": "(centres undefined)", "activity change, negative = inhibition": 2.93}
{"smiles": "O=c1[nH]c2ccccc2n1CCCN1CCC(n2c(=O)[nH]c3cc(Cl)ccc32)CC1", "activity change, negative = inhibition": -2.45}
{"smiles": "CCn1cc(C(=O)O)c(=O)c2ccc(C)nc21", "activity change, negative = inhibition": 3.35}
{"smiles": "COC[C@H]1OC(=O)c2coc3c2[C@@]1(C)C1=C(C3=O)C2CCC(=O)[C@@]2(C)C[C@H]1OC(C)=O", "note": "(some centres undefined)", "activity change, negative = inhibition": 27.5}
{"smiles": "Nc1ccncc1", "activity change, negative = inhibition": -3.44}
{"smiles": "c1ccc2c(c1)OCC(C1=NCCN1)O2", "note": "(centres undefined)", "activity change, negative = inhibition": 2.67}
{"smiles": "NN=C(N)N", "outcome": "inactive"}
{"smiles": "CCCC(C)(COC(N)=O)COC(=O)NC(C)C", "note": "(centres undefined)", "activity change, negative = inhibition": -3.03}
{"smiles": "NCC(O)c1ccc(O)cc1", "note": "(centres undefined)", "activity change, negative = inhibition": -0.955}
{"smiles": "Cc1cccc(C)c1NC1=NCCCS1", "activity change, negative = inhibition": -12.3}
{"smiles": "CNCC(O)c1ccc(O)cc1", "note": "(centres undefined)", "activity change, negative = inhibition": -3.97}
{"smiles": "Cc1ccc(S(=O)(=O)N[C@@H](CCCCN)C(=O)CCl)cc1", "activity change, negative = inhibition": -3.02}
{"smiles": "COc1ccc(Cc2nccc3cc(OC)c(OC)cc23)cc1OC", "activity change, negative = inhibition": 5.46}
{"smiles": "COc1ccccc1N1CCNCC1", "activity change, negative = inhibition": 3.59}
{"smiles": "O=c1[nH]c2ccccc2n1C1CCN(CCCC(c2ccc(F)cc2)c2ccc(F)cc2)CC1", "activity change, negative = inhibition": -10.6}
{"smiles": "CC(CCc1ccccc1)NC(C)C(O)c1ccc(O)cc1", "note": "(centres undefined)", "activity change, negative = inhibition": -2.03}
{"smiles": "Fc1ccc(C(OCCN2CCN(CCCc3ccccc3)CC2)c2ccc(F)cc2)cc1", "activity change, negative = inhibition": 0.432}
{"smiles": "c1ccc(C2CC2)c(OCC2=NCCN2)c1", "activity change, negative = inhibition": -1.57}
{"smiles": "CN1C[C@H](CNC(=O)OCc2ccccc2)C[C@@H]2c3cccc4c3c(cn4C)C[C@H]21", "activity change, negative = inhibition": 5.03}
{"smiles": "CCCN1CCC[C@@H]2Cc3nc(N)ncc3C[C@H]21", "activity change, negative = inhibition": 3.57}
{"smiles": "CC(=O)[C@H]1CC[C@H]2[C@@H]3CC[C@H]4C[C@H](O)CC[C@]4(C)[C@H]3C(=O)C[C@]12C", "activity change, negative = inhibition": 2.85}
{"smiles": "NCC1(CC(=O)O)CCCCC1", "activity change, negative = inhibition": -2.23}
{"smiles": "Cc1ncc(CNC(=O)N(CCCl)N=O)c(N)n1", "activity change, negative = inhibition": -1.32}
{"smiles": "NCC(CC(=O)O)c1ccc(Cl)cc1", "note": "(centres undefined)", "activity change, negative = inhibition": 2.97}
